Screening data (PubChem BioAssay)
STAT3 inh: STAT3 signaling inhibition. U3A cells, IL-6 STAT3-luciferase reporter, luminescence; host cell line lacks STAT1. inhibition, % at 5.5 µM. hit rate 0.89% among 190,000;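 active = inhibition above the mean inhibition across all screened compounds plus 3 SD, cut at about 44% in these data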;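 note: 0% = DMSO only wells and 100% = 100 µM nifuroxazide control wells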
STAT1 inh: STAT1 signaling inhibition; NIH 3T3 STAT1-luciferase reporter, IFN-gamma, luminescence; inhibition, % at 5.5 µM; hit rate 0.35% among 200,000;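 active = inhibition above a set limit, the mean inhibition across all tested compounds plus 3 SD, cut at about 34% in these data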;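 note: 0% = IFN-gamma with DMSO and 100% = IFN-gamma with 300 µM nifuroxazide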
TRAIL sens C8: sensitizes caspase-8 expressing cells to TRAIL; NB7+C8 cells + TRAIL, ATPlite viability luminescence; hit rate 1% among 360,000; inhibition (viability loss, TRAIL sensitization), % at 10 µM; AID 624354;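 active = compounds causing at least 50% loss of cell viability in the single-dose screen, relative to plate controls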
Platelet DG rel: platelet dense granule release activity; human platelet-rich plasma, SFLLRN dense granule ATP release, luminescence; inhibition, %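 (compounds screened at 7.5 µM in platelet-rich plasma)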; hit rate 0.22% among 300,000; AID 1663;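 active = mean replicate score, as percent of positive control, at or above 50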
PPC-1+TRAIL kill: kills PPC-1 cancer cells in the presence of TRAIL. PPC-1 cells + TRAIL, ATPLite viability luminescence. cell killing (% activity), % at 4 µM or 5 µM. hit rate 0.41% among 220,000;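 active = cell killing above 50% in the first pass at 4 µM, then a duplicate retest at 5 µM averaging 50% or more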;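 note: plate controls were cells with TRAIL plus DMSO for no effect and medium-only wells lacking cells for full effect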
Numbers without * were called inactive. The list is not random: actives were taken first. Their share in the collection is about 1.6%.

Screening Clc1ccc(-c2nc(-c3ccncc3)no2)c(Cl)c1 returned TRAIL sens C8 38 and Platelet DG rel 0.
`Cc1ccc(S(=O)(=O)c2nnn3c2nc(NC2CCN(Cc4ccccc4)CC2)c2ccccc23)cc1C` gave TRAIL sens C8 88* and Platelet DG rel 0.
`COc1ccc(NC(=O)c2ccc(-c3csc(C)n3)cc2)cc1` gave TRAIL sens C8 37 and Platelet DG rel -2.
C#CCOCCOCCOCCNc1nc(N2CCN(C(=O)CCCCCCCCCCNC(=O)[C@H](CCCCN)n3cc(C)nn3)CC2)nc(N2CCN(C(=O)CCCCCCCCCCNC(=O)[C@@H]([C@H](C)CC)n3cc(CCCCCN)nn3)CC2)n1 was read as TRAIL sens C8 97*.
`CC(C)NC(=O)C1(C)CSCC(=O)N1CCCN1CCOCC1` (centres undefined) gave TRAIL sens C8 -2.
COc1cc(SC)ccc1C(=O)Nc1ccon1 was read as STAT3 inh 18, STAT1 inh -22, TRAIL sens C8 11, Platelet DG rel -5 and PPC-1+TRAIL kill 21.
C/C(=N/OC(=O)c1ccc(C)cc1)c1cccs1 was read as STAT3 inh 4, STAT1 inh -17, TRAIL sens C8 7, Platelet DG rel 59* and PPC-1+TRAIL kill 1.
COC(=O)[C@]12CCCCC=C1N(Cc1cccc3ccccc13)C(=O)[C@H](CC(=O)NCCc1ccccc1OC)C2 was read as TRAIL sens C8 1.
For CC(C)c1ccc(C(=O)N2CCCC(c3cc(C(=O)Nc4ccc5c(c4)OCO5)no3)C2)cc1 (centres undefined) the results were TRAIL sens C8 14.
O=C1NC(=O)C2(CCCC2)N1 was read as TRAIL sens C8 13.
Screening C#Cc1ccccc1OCCCN1CCC(C(O)(c2ccccc2)c2ccccc2)CC1 returned TRAIL sens C8 93*.
O=C(/C=C/c1cccc(F)c1)N1CCc2ccccc21 was read as STAT3 inh 18, STAT1 inh -113, TRAIL sens C8 64*, Platelet DG rel 37 and PPC-1+TRAIL kill 43.
For COc1cccc(/C=N/Nc2nc3ccccc3n3cnnc23)c1O the results were STAT3 inh 16, STAT1 inh -15, TRAIL sens C8 54*, Platelet DG rel 7 and PPC-1+TRAIL kill 34.
`CCOc1ccc(C(=O)Nc2cccc(-c3ccc(N4CCOCC4)nn3)c2)cc1OCC` gave TRAIL sens C8 44 and Platelet DG rel 3.
`COc1ccc2oc(=Nc3ccccc3)c(-c3nc4ccccc4[nH]3)cc2c1` gave STAT3 inh -27, STAT1 inh -68, TRAIL sens C8 63*, Platelet DG rel 15 and PPC-1+TRAIL kill 61*.
`N/C(=N\OC(=O)c1cccc(F)c1)c1ccccn1` gave TRAIL sens C8 56* and Platelet DG rel 7.
For CCCN(CC(=O)Nc1ccccc1C)C(=O)CCl the results were STAT3 inh 40, STAT1 inh 21, TRAIL sens C8 91*, Platelet DG rel -1 and PPC-1+TRAIL kill 36.
O=C(Nc1ccc(OC(F)F)cc1)Nc1cccc(C(F)(F)F)c1 was read as STAT3 inh 13, STAT1 inh 6, TRAIL sens C8 60*, Platelet DG rel -8 and PPC-1+TRAIL kill 17.
CCN(CC)CC(C)(C)C(=O)/C=C/c1ccc(/C=C/C(=O)C(C)(C)CN(CC)CC)cc1 was read as TRAIL sens C8 92*.
CCOC(=O)c1sc(N(Cc2ccccc2)C(=O)CCl)nc1C was read as TRAIL sens C8 87* and Platelet DG rel -12.
`CC[n+]1cccc(-c2nc3ccccc3s2)c1` gave STAT3 inh 29, STAT1 inh -9, TRAIL sens C8 -1, Platelet DG rel -17 and PPC-1+TRAIL kill 0.
CCOC(=O)CSc1nc2cc(OC)ccc2cc1C#N was read as STAT3 inh -2, STAT1 inh -75, TRAIL sens C8 67*, Platelet DG rel 6 and PPC-1+TRAIL kill 42.
CCOC(=O)COc1ccc2ccccc2c1/C=C/[N+](=O)[O-] was read as STAT3 inh 8, STAT1 inh -2, TRAIL sens C8 -9, Platelet DG rel -3 and PPC-1+TRAIL kill 1.
Screening O=C(Nc1ccc2c(c1)OCO2)C(=O)c1c[nH]c2ccccc12 returned TRAIL sens C8 49 and Platelet DG rel 35.
Screening COc1cc(SC)ccc1C(=O)Nc1ccc(OCC(=O)N2CCOCC2)cc1 returned TRAIL sens C8 86* and Platelet DG rel 2.
For CCCN1C(=O)CC(c2ccc(OC)c(OC)c2)C1=O (centres undefined) the results were TRAIL sens C8 -5.
For O=C(Nc1ccc(F)c(Cl)c1)c1cc(C2CCCCN2C(=O)c2ccc3c(c2)CCO3)on1 (centres undefined) the results were TRAIL sens C8 14.
COc1ccccc1NC1=C(N2CCCCC2)C(=O)c2ccccc2C1=O was read as STAT3 inh 2, STAT1 inh 11, TRAIL sens C8 50, Platelet DG rel -2 and PPC-1+TRAIL kill 72*.
`CCc1nc2ccc(C(=O)NCCCN(C)C)cn2c1N(C)CCCc1ccccc1` gave TRAIL sens C8 -15.
For COc1cc(/C=C/c2cc(C(F)(F)F)[nH]c(=O)n2)cc(OC)c1OC the results were STAT3 inh 17, STAT1 inh 46*, TRAIL sens C8 -20 and PPC-1+TRAIL kill 5.
`CCCCN(CC)CCCNC(=O)C1c2ccccc2C(=O)N(C)C1c1cn(C)c2ccccc12` (centres undefined) gave STAT3 inh 6, STAT1 inh 8, TRAIL sens C8 61*, Platelet DG rel 3 and PPC-1+TRAIL kill -8.
COc1cc(NS(=O)(=O)c2ccc(F)cc2)c(OC)cc1NC(=O)C1CC1 was read as STAT3 inh 9, STAT1 inh 7, Platelet DG rel -9 and PPC-1+TRAIL kill 7.
Screening CN(Cc1cnc2nc(N)nc(N)c2n1)c1ccc(C(=O)NC(CCC(=O)O)C(=O)O)cc1 (centres undefined) returned TRAIL sens C8 81*.
c1ccc(C[n+]2cccc3c4ccccc4ccc32)cc1 was read as STAT3 inh 60*, STAT1 inh 21, TRAIL sens C8 10, Platelet DG rel -2 and PPC-1+TRAIL kill 30.
For Cc1ccc(C(=O)Nc2ccc(F)cc2)o1 the results were STAT3 inh 8, STAT1 inh -11, TRAIL sens C8 5, Platelet DG rel 8 and PPC-1+TRAIL kill 2.
For Cc1ccc(NC(=O)C2COc3ccccc3O2)cc1 (centres undefined) the results were TRAIL sens C8 -9 and Platelet DG rel -6.
Screening COc1ccc(-c2ccc(C(=O)NCCc3ccccc3)c3occc23)c(C)c1 returned TRAIL sens C8 15.
For Cc1ccc2oc(/N=C(\N)NC(=O)C3CC3)nc2c1 the results were TRAIL sens C8 50*, Platelet DG rel 1 and PPC-1+TRAIL kill 29.
Cc1ccc(S(=O)(=O)Nc2ccccc2N=Cc2ccc([N+](=O)[O-])cc2[N+](=O)[O-])cc1 was read as TRAIL sens C8 -12.
For CC(C)n1nnnc1C1c2ccccc2C(=O)N1C1CC1 (centres undefined) the results were TRAIL sens C8 -11.
Screening Cc1ccc(C)c(NC(=O)CN(C)C(=O)c2ccc3[nH]c4c(c3c2)CC(C)CC4)c1 (centres undefined) returned TRAIL sens C8 4 and Platelet DG rel -17.
